Binding signal data for one sequence are collected here from article PMC7862700, “An all-to-all approach to the identification of sequence-specific readers for epigenetic DNA modifications on cytosine”.

Assay in all cases: DAPPL (digital affinity profiling via proximity ligation, sequencing); 10 mM Tris-HCl pH 7.5, 50 mM NaCl, 1 mM DTT, 4% glycerol, room temperature, 30 min; GST-TFs on glutathione beads, 16-mer random dsDNA library, 0.1% formaldehyde crosslink after washing; high values mean tight binding
The target of one assay is T1, FLI1 (Homo sapiens, UniProt Q01543 1-452).
T1 sequence: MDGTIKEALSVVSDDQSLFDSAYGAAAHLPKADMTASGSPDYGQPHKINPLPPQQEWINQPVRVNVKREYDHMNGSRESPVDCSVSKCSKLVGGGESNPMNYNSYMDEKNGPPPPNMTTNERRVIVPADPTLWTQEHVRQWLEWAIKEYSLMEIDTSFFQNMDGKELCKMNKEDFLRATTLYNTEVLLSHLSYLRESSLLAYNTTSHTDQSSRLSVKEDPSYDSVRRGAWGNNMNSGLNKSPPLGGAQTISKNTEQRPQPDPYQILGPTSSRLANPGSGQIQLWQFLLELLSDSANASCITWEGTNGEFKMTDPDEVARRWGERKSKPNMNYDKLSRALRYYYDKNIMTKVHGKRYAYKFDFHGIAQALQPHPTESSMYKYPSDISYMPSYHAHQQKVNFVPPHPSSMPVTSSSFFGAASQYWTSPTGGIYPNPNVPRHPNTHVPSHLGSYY
The conditions noted are these: protein: recombinant; tags: N-terminal GST; dsDNA, one strand shown. The method, boiled down:
(§1)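 Binding signal is each hexamer's read frequency for a factor divided by its frequency in the tag-only sample. The factors were GST-fused human transcription factors from yeast, captured on glutathione beads, DNA-barcoded and pooled with that sample. Pools were incubated with 200 nmole of a random double-stranded 16-mer DNA library in Tris/NaCl/DTT/glycerol buffer at room temperature for 30 min, then washed, crosslinked with 0.1% formaldehyde, proximity-ligated with BsaI/T4 ligase (1 h, 37 °C), PCR-amplified and sequenced on an Illumina NextSeq500.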

For the next assay, the target named is T2, ELK1 (Homo sapiens, UniProt P19419 1-428).
T2 sequence: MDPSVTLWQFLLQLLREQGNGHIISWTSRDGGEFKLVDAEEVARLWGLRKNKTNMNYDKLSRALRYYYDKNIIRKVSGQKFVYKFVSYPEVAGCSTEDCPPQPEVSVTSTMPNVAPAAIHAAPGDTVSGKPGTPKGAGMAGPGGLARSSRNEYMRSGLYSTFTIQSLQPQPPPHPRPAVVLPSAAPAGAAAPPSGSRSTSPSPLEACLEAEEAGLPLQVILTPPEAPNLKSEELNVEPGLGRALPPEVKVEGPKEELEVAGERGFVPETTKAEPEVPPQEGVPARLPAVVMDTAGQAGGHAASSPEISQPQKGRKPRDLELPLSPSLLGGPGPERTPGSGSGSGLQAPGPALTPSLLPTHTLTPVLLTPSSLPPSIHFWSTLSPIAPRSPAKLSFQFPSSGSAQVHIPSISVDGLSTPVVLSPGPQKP
The conditions noted are these: protein: recombinant; tags: N-terminal GST; dsDNA, one strand shown. The method, boiled down: as §1

A further assay deals with T3, GABPA (Homo sapiens, UniProt Q06546 1-454).
T3 sequence: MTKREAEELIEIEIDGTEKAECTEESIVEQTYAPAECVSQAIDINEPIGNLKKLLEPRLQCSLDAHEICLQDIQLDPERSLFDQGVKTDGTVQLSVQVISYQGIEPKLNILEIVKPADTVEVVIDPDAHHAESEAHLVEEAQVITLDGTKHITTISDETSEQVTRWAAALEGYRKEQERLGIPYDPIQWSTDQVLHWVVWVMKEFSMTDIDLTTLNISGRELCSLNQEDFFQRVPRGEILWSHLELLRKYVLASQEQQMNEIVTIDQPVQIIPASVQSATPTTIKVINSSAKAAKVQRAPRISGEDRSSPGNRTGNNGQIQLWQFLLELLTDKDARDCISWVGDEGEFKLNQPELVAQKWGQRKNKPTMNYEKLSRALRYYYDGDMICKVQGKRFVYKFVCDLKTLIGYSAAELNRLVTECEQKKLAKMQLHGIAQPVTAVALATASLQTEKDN
To be noted: protein: recombinant; tags: N-terminal GST; dsDNA, one strand shown. The method, boiled down:
as §1

The target in the next assay is T4, ERG (Homo sapiens, UniProt P11308 1-479).
T4 sequence: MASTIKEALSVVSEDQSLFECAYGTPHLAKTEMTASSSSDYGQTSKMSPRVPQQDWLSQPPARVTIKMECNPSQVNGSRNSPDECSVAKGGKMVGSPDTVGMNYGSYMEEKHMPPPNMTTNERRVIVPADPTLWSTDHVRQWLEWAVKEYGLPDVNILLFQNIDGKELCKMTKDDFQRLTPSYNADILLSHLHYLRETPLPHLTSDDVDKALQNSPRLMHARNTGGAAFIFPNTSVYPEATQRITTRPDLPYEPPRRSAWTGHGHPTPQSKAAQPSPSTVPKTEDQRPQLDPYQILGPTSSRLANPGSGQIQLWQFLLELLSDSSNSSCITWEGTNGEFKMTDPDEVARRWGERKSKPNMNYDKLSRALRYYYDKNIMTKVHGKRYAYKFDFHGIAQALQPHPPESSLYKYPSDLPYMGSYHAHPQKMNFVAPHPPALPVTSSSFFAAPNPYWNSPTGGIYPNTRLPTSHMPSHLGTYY
To be noted: protein: recombinant; tags: N-terminal GST; dsDNA, one strand shown. The method, boiled down: as §1

The target of another assay is ELF1 (Homo sapiens, UniProt P32519 1-619). The conditions noted are these: protein: recombinant; tags: N-terminal GST; dsDNA, one strand shown. The method, boiled down: as §1
Chain of ELF1 (P32519 whole entry): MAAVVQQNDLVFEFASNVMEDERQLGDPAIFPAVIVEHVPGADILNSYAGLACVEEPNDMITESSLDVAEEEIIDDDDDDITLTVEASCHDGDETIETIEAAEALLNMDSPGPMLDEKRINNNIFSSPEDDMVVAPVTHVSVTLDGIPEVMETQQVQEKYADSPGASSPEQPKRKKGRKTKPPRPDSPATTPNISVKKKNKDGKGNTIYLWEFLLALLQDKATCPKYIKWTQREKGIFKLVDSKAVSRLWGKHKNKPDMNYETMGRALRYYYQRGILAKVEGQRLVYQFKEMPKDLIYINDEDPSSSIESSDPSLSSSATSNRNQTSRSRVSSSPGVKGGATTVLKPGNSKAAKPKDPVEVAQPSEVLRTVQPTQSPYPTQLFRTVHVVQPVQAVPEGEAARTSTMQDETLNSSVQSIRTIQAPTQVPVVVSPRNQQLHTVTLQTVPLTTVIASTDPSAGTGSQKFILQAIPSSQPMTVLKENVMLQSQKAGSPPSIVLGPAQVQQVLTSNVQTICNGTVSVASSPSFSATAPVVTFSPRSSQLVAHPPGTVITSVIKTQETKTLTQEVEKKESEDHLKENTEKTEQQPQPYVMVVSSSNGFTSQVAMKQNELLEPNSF
A further assay has as its target T5, EHF (Homo sapiens, UniProt Q9NZC4 1-300).
T5 sequence: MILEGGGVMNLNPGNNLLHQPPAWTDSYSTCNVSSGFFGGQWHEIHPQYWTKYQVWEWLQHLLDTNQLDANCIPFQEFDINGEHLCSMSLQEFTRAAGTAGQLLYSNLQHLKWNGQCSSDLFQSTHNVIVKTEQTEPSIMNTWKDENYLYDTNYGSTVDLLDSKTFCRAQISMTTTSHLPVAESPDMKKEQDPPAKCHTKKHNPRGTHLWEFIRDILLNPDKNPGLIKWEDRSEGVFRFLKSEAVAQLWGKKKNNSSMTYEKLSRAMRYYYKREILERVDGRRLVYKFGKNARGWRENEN
The conditions noted are these: protein: recombinant; tags: N-terminal GST; dsDNA, one strand shown. The method, boiled down: as §1

A further assay has as its target SPI1 (Homo sapiens, UniProt P17947 1-270). To be noted: protein: recombinant; tags: N-terminal GST; dsDNA, one strand shown. The method, boiled down: as §1
Another assay has as its target SPIB (Homo sapiens, UniProt Q01892 1-262). To be noted: protein: recombinant; tags: N-terminal GST; dsDNA, one strand shown. The method, boiled down:
as §1

Another assay deals with T6, ELK3 (Homo sapiens, UniProt P41970 1-407).
T6 sequence: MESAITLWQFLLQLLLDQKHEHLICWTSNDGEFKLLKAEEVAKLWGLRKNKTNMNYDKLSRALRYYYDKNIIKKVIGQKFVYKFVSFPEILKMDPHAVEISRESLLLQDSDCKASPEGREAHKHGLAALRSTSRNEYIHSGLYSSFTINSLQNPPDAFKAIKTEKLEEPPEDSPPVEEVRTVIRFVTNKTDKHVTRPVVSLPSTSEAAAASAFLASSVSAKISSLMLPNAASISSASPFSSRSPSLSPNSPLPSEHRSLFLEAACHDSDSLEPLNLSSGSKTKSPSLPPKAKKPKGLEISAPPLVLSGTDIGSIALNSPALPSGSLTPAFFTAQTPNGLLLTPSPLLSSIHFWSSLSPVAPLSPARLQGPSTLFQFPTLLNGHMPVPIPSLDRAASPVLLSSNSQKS
To be noted: protein: recombinant; tags: N-terminal GST; dsDNA, one strand shown. The method, boiled down: as §1

Another assay has as its target T7, FEV (Homo sapiens, UniProt Q99581 1-238).
T7 sequence: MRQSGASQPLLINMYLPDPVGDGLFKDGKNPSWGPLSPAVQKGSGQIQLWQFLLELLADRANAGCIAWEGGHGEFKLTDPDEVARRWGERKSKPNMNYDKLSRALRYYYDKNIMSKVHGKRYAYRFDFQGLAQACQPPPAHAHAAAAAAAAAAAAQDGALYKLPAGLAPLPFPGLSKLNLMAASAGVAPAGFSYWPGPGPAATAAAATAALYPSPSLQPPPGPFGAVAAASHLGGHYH
The conditions noted are these: protein: recombinant; tags: N-terminal GST; dsDNA, one strand shown. The method, boiled down: as §1

The target of the next assay is ETV5 (Homo sapiens, UniProt P41161 1-510). The conditions noted are these: protein: recombinant; tags: N-terminal GST; dsDNA, one strand shown. The method, boiled down: as §1
Chain of ETV5 (P41161 whole entry): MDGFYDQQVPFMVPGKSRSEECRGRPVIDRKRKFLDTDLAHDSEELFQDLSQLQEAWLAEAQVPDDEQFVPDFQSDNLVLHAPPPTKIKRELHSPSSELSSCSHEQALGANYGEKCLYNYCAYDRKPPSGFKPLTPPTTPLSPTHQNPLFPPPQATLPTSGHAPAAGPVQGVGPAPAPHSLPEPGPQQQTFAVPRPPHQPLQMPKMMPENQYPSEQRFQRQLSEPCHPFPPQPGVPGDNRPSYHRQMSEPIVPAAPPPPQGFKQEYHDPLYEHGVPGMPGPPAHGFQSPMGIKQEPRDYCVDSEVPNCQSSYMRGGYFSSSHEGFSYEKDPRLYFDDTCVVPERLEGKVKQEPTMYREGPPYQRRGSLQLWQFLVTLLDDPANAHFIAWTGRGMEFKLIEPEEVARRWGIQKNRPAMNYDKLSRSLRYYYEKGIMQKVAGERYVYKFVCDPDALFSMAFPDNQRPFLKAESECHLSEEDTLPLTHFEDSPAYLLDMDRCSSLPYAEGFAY
The next assay deals with HSF1 (Homo sapiens, UniProt Q00613 1-529). To be noted: protein: recombinant; tags: N-terminal GST; chain copies: 3; dsDNA, one strand shown. The method, boiled down:
as §1

Another assay has as its target T8, SPIC (Homo sapiens, UniProt Q8N5J4 1-248).
T8 sequence: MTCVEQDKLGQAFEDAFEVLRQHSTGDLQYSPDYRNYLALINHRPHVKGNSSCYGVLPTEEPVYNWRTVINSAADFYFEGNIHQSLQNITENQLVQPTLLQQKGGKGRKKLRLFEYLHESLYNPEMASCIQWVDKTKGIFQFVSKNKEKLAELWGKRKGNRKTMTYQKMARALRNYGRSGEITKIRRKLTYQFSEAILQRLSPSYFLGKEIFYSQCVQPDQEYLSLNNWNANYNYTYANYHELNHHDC
To be noted: protein: recombinant; tags: N-terminal GST; dsDNA, one strand shown. The method, boiled down: as §1

In a further assay the target is ELF4 (Homo sapiens, UniProt Q99607 1-663). The conditions noted are these: protein: recombinant; tags: N-terminal GST; dsDNA, one strand shown. The method, boiled down:
as §1

For another assay, the target named is T9, ELK4 (Homo sapiens, UniProt P28324-2 1-405).
T9 sequence: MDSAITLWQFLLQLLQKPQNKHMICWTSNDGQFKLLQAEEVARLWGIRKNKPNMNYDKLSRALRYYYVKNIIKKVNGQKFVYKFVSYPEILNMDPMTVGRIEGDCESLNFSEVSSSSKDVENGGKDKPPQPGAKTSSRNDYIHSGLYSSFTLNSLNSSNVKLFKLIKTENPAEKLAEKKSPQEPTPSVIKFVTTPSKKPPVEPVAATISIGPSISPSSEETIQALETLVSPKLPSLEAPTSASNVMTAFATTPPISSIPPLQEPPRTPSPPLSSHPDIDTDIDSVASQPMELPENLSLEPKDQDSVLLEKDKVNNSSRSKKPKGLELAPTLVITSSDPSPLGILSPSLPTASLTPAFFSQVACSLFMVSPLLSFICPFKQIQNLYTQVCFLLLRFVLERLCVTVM
To be noted: protein: recombinant; tags: N-terminal GST; dsDNA, one strand shown. The method, boiled down: as §1

The target of the next assay is T10, ETV2 (Homo sapiens, UniProt O00321 1-342).
T10 sequence: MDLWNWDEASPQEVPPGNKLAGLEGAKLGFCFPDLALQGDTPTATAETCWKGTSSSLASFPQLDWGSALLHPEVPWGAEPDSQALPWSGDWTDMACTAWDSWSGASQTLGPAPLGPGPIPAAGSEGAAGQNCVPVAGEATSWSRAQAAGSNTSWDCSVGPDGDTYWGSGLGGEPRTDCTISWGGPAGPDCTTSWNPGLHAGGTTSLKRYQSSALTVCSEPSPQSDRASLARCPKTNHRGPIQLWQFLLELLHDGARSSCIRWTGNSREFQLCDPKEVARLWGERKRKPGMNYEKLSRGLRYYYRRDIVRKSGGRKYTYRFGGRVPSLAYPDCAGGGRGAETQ
To be noted: protein: recombinant; tags: N-terminal GST; dsDNA, one strand shown. The method, boiled down: as §1

The target of another assay is T11, ELF3 (Homo sapiens, UniProt P78545 1-371).
T11 sequence: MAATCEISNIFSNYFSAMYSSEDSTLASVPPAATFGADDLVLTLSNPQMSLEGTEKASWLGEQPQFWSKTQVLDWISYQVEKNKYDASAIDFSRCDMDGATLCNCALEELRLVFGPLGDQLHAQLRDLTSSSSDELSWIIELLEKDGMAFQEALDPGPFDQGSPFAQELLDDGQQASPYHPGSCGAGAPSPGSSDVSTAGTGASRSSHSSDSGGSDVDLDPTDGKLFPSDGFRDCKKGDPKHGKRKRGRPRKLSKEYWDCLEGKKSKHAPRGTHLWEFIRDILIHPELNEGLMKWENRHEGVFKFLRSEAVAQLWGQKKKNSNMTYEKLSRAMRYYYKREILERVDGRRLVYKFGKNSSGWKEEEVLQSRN
To be noted: protein: recombinant; tags: N-terminal GST; dsDNA, one strand shown. The method, boiled down:
as §1

The target in another assay is CRX (Homo sapiens, UniProt O43186 1-299). The conditions noted are these: protein: recombinant; tags: N-terminal GST; dsDNA, one strand shown. The method, boiled down:
as §1

For the next assay, the target named is ETV1 (Homo sapiens, UniProt P50549 1-477). The conditions noted are these: protein: recombinant; tags: N-terminal GST; dsDNA, one strand shown. The method, boiled down:
as §1

Chain of HSF1 (Q00613 whole entry): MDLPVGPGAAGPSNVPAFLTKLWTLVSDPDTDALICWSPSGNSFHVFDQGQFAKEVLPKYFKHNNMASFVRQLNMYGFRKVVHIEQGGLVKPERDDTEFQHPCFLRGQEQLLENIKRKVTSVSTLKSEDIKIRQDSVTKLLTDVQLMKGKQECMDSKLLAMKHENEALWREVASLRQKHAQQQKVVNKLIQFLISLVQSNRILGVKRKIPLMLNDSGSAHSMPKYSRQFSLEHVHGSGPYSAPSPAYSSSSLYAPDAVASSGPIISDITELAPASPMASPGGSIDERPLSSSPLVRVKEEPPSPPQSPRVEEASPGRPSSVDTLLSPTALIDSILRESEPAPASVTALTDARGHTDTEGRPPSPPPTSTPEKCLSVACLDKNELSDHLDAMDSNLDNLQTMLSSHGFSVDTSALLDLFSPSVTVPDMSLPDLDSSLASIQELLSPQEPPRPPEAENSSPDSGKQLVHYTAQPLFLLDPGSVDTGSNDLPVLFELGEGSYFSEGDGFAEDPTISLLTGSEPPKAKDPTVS
Chain of CRX (O43186 whole entry): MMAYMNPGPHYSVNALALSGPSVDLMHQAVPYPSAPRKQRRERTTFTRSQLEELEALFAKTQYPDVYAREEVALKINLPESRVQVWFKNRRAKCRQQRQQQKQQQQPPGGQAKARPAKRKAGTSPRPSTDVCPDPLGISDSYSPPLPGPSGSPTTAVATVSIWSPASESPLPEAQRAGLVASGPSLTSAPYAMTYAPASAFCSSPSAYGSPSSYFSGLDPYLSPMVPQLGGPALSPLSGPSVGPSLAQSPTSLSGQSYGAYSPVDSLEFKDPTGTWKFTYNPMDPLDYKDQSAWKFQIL
Chain of ETV1 (P50549 whole entry): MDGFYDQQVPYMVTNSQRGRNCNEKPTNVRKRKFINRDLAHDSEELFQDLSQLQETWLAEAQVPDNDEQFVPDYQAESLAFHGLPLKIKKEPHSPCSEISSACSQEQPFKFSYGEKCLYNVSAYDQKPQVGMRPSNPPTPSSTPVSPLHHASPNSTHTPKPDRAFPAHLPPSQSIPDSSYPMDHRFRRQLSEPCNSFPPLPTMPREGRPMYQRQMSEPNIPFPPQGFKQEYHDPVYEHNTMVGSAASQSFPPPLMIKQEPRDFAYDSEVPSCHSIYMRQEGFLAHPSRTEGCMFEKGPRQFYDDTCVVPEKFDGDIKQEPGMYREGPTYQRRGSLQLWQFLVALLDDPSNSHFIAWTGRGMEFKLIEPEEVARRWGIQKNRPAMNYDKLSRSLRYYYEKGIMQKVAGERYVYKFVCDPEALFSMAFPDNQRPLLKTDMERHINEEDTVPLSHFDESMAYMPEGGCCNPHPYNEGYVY
Chain of ELF4 (Q99607 whole entry): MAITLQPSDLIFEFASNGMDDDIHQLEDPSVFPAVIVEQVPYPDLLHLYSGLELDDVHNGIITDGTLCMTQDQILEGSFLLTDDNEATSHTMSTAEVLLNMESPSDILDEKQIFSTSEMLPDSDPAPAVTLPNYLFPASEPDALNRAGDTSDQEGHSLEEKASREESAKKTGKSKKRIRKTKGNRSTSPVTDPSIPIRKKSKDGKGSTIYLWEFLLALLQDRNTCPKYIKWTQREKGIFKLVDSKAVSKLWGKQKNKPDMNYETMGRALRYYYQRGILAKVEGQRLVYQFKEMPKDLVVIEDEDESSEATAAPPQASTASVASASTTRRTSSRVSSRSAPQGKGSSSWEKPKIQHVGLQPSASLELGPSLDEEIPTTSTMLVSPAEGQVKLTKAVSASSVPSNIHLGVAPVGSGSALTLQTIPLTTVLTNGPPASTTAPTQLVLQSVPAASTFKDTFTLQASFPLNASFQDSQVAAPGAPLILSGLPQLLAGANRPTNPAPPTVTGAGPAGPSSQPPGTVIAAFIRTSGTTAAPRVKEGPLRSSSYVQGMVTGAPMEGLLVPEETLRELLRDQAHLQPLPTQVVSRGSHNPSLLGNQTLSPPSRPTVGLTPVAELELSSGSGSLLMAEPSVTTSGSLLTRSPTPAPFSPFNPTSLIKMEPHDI
Chain of SPIB (Q01892 whole entry): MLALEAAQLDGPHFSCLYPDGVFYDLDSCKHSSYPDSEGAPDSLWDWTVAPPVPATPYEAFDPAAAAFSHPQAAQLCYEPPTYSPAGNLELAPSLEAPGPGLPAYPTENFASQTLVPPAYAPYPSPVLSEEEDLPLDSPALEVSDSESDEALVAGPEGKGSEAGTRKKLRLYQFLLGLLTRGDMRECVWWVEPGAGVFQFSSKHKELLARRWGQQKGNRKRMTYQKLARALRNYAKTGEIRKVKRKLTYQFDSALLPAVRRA

TGCTCA: the binding signal with FLI1 was 1.32 fold enrichment (6-mer frequency, TF over GST control); in the assay with ELK1, 1.28 fold enrichment (6-mer frequency, TF over GST control); in the assay with GABPA it was 1.34 fold enrichment (6-mer frequency, TF over GST control); with ERG, 1.41 fold enrichment (6-mer frequency, TF over GST control); in the assay with ELF1, 1.41 fold enrichment (6-mer frequency, TF over GST control); with EHF, 1.36 fold enrichment (6-mer frequency, TF over GST control). Further, the binding signal is 1.27 fold enrichment (6-mer frequency, TF over GST control) in the assay with SPI1; 1.35 fold enrichment (6-mer frequency, TF over GST control) with SPIB; 1.19 fold enrichment (6-mer frequency, TF over GST control) in the assay with ELK3; 1.39 fold enrichment (6-mer frequency, TF over GST control) with FEV; 1.4 fold enrichment (6-mer frequency, TF over GST control) with ETV5; 1.12 fold enrichment (6-mer frequency, TF over GST control) with HSF1. Also, the binding signal with SPIC is 1.65 fold enrichment (6-mer frequency, TF over GST control); in the assay with ELF4, 1.28 fold enrichment (6-mer frequency, TF over GST control); with ELK4, 1.24 fold enrichment (6-mer frequency, TF over GST control); with ETV2, 1.42 fold enrichment (6-mer frequency, TF over GST control); in the assay with ELF3, 1.31 fold enrichment (6-mer frequency, TF over GST control); in the assay with CRX, 1.28 fold enrichment (6-mer frequency, TF over GST control). Further, the binding signal in the assay with ETV1 is 1.34 fold enrichment (6-mer frequency, TF over GST control).
